Data as given in PubChem BioAssay (NCI).
Compounds without any hit were thinned out: in the full panel of roughly 79,000, 15% have a hit. Active and inactive are the calls of the source. Rule as the data show it: active = growth inhibition above about 70%; inactive = the rest.

How the values were obtained:
[1] = NCI Yeast Anticancer Drug Screen. Data for the rad50 strain (AID 155);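 also: 0% = growth of vehicle-only cultures of the same strain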; conditions: S. cerevisiae rad50 strain growth inhibition, active compounds read high
Summary of the method: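 Vehicle-treated cultures provide the reference for the growth inhibition reported for compound-exposed, repair-deficient yeast.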

[2] = NCI Yeast Anticancer Drug Screen. Data for the mec2-1 strain (AID 157); conditions: S. cerevisiae mec2-1 strain, active compounds read high
Summary of the method: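 Yeast mec2-1 mutant treated with compound. Readout: growth inhibition vs vehicle controls.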

[3] = NCI Yeast Anticancer Drug Screen. Data for the sgs1 mgt1 strain (AID 161);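 also: 0% = growth of cultures given vehicle only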; conditions: S. cerevisiae sgs1 mgt1 strain, active compounds read high
Summary of the method: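 Test agents were incubated with a DNA-repair-mutant yeast strain. Growth was then read and compared against vehicle-treated controls.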

[4] = NCI Yeast Anticancer Drug Screen. Data for the cln2 rad14 strain (AID 165);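 also: 0% = growth equal to vehicle treated cultures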; conditions: S. cerevisiae cln2 rad14 strain, active compounds read high
Summary of the method: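 cln2 rad14 yeast strain; compound exposure; growth inhibition read vs vehicle controls.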

[5] = NCI Yeast Anticancer Drug Screen. Data for the bub3 strain (AID 167); conditions: S. cerevisiae bub3 mutant strain, active compounds read high
Summary of the method: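 Mutant yeast screening strain plus compound; vehicle-treated cultures serve as the 0% inhibition reference.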

[6] = NCI Yeast Anticancer Drug Screen. Data for the mlh1 rad18 strain (AID 175); conditions: S. cerevisiae mlh1 rad18 strain growth inhibition, active compounds read high
Summary of the method: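 Yeast w/ defined DNA-repair lesions; compound exposure; growth vs vehicle controls → % inhibition.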

[7] = at 5.0 µM (retest, dose inferred, filed as 0.5)
[8] = at 50.0 µM (retest, dose inferred, filed as 5.0)

Measured: growth inhibition

COc1ccc2nc3cc(Cl)ccc3c(Nc3ccc(O)c(CN4CCN(C)CC4)c3)c2c1
inactive: [1]; [7] 25% | [1]; [8] 43% | [1]; at 50.0 µM 66.9% | [2]; [7] 7% | [2]; [8] -11% | [2]; at 50.0 µM -26.7% | [3]; [7] 8% | [3]; [8] 6% | [3]; at 50.0 µM 32% | [4]; [7] 21% | [4]; [8] 2% | [4]; at 50.0 µM 27.6% | [5]; [7] 8% | [5]; [8] 6% | [5]; at 50.0 µM -33.8% | [6]; [7] 13% | [6]; [8] 1% | [6]; at 50.0 µM -2.9%

C[N+]1=C(/C=C\c2ccc(O)c3ccccc23)C(C)(C)c2ccccc21
active: [1]; [8] 82% | [2]; [8] 89% | [3]; [8] 92% | [4]; [8] 83% | [5]; [8] 82% | [6]; [8] 82%
inactive: [1]; [7] -2% | [1]; at 50.0 µM 40.5% | [2]; [7] 3% | [2]; at 50.0 µM 50.2% | [3]; [7] -2% | [3]; at 50.0 µM 36% | [4]; [7] -4% | [4]; at 50.0 µM 54.9% | [5]; [7] 15% | [5]; at 50.0 µM 38.5% | [6]; [7] 28% | [6]; at 50.0 µM 43.7%

CCCCCCCCCN1CCNC1=S
active: [3]; at 50.0 µM 71% | [5]; [8] 80%
inactive: [1]; [7] -5% | [1]; [8] 63% | [1]; at 50.0 µM 38.9% | [2]; [7] -7% | [2]; [8] 30% | [2]; at 50.0 µM -10.4% | [3]; [7] 6% | [3]; [8] 60% | [4]; [7] -18% | [4]; [8] 40% | [4]; at 50.0 µM 0.9% | [5]; [7] 34% | [5]; at 50.0 µM 54.3% | [6]; [7] 0% | [6]; [8] 61% | [6]; at 50.0 µM 49.5%

COc1ccccc1/C=C1\SC(=S)N(/C=C2\C(=O)Oc3ccccc3C2=O)C1=O
inactive: [1]; [7] 1% | [1]; [8] 12% | [1]; at 50.0 µM 30.9% | [2]; [7] -3% | [2]; [8] 27% | [2]; at 50.0 µM 18.6% | [3]; [7] 8% | [3]; [8] 12% | [3]; at 50.0 µM 54.2% | [4]; [7] -8% | [4]; [8] 17% | [4]; at 50.0 µM 58.9% | [5]; [7] 20% | [5]; [8] 38% | [5]; at 50.0 µM 32.2% | [6]; [7] -16% | [6]; [8] 14% | [6]; at 50.0 µM 53.7%

CCCCCCCCCCCCCCCCC#N
inactive: [1]; [7] -6% | [1]; [8] -8% | [1]; at 50.0 µM 50.4% | [2]; [7] -2% | [2]; [8] -4% | [2]; at 50.0 µM -7.4% | [3]; [7] 0% | [3]; [8] -4% | [3]; at 50.0 µM 52.1% | [4]; [7] 2% | [4]; [8] 0% | [4]; at 50.0 µM 16.2% | [5]; [7] -3% | [5]; [8] -9% | [5]; at 50.0 µM 52.2% | [6]; [7] -5% | [6]; [8] -5% | [6]; at 50.0 µM 24.1%

COc1cc2c(cc1O)-c1c(cnn1-c1ccccc1)CCC2
inactive: [1]; [7] -7% | [2]; [7] -5% | [3]; [7] 2% | [4]; [7] -17% | [4]; at 50.0 µM 55% | [5]; [7] -7% | [6]; [7] -8%
active: [1]; [8] 85% | [1]; at 50.0 µM 95.5% | [2]; [8] 93% | [2]; at 50.0 µM 96% | [3]; [8] 88% | [3]; at 50.0 µM 97.4% | [4]; [8] 88% | [5]; [8] 86% | [5]; at 50.0 µM 93.3% | [6]; [8] 92% | [6]; at 50.0 µM 97.6%

F[Si](c1ccccc1)(c1ccccc1)c1ccccc1
inactive: [1]; [7] -3% | [1]; at 50.0 µM 62% | [2]; [7] 3% | [2]; at 50.0 µM 25.3% | [3]; [7] 8% | [3]; at 50.0 µM 32.1% | [4]; [7] 0% | [4]; at 50.0 µM 41.6% | [5]; [7] -5% | [5]; at 50.0 µM 45.6% | [6]; [7] 10%
active: [1]; [8] 75% | [2]; [8] 87% | [3]; [8] 79% | [4]; [8] 82% | [5]; [8] 98% | [6]; [8] 94% | [6]; at 50.0 µM 79.5%

C=CCOC(=O)CCC(=O)N(CC)CC
inactive: [1]; [7] 4% | [1]; [8] -10% | [1]; at 50.0 µM -8.95% | [2]; [7] -1% | [2]; [8] 1% | [2]; at 50.0 µM -12.7% | [3]; [7] -6% | [3]; [8] -11% | [3]; at 50.0 µM -25.1% | [4]; [7] -7% | [4]; [8] 0% | [5]; [7] -2% | [5]; [8] 1% | [5]; at 50.0 µM -7.35% | [6]; [7] -2% | [6]; [8] -10% | [6]; at 50.0 µM -2.3%
active: [4]; at 50.0 µM 72.5%

COc1c(O)cc(C=O)cc1[N+](=O)[O-]
inactive: [1]; [7] -7% | [1]; [8] 14% | [1]; at 50.0 µM 7.3% | [2]; [7] 1% | [2]; [8] 12% | [2]; at 50.0 µM 2.15% | [3]; [7] -1% | [3]; [8] 11% | [3]; at 50.0 µM 40.3% | [4]; [7] 4% | [4]; [8] 20% | [4]; at 50.0 µM 69.2% | [5]; [7] -1% | [5]; [8] 1% | [5]; at 50.0 µM -9.85% | [6]; [7] -4% | [6]; [8] 14% | [6]; at 50.0 µM 8.1%
